Measured values published in PubChem BioAssay (Tox21).
Where “and” joins values, the source holds several entries; their conditions need not be identical. Equal entries are not always repeated. Records with an inconclusive call do not appear. Calls of active or inactive are those of the source. Unless noted, the call rests on the fitted dose curve; in most records, active means well fitted curve in the direction sought with a large enough effect in the repeat runs; inconclusive means weak or mixed curves; inactive means no such curve, though single readings can be large; an effect the other way counts as inactive or inconclusive.

Key:
[1] = qHTS assay to identify small molecule agonists of the progesterone receptor (PR) signaling pathway - cell viability counter screen (AID 1346799; calls by dose curve; further: nearly all actives have a fitted effect of over 45% in size; further: potency means the concentration at half of the fitted maximal effect)
Procedure, shortened: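 Cytotoxicity measured by CellTiter-Glo luminescence (30 min, RT) in the same wells as the PR beta-lactamase agonist read. Those HEK293T cells had 16 h compound treatment at 37 C in 2% charcoal-stripped FBS medium.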

[2] = qHTS assay to identify small molecule antagonists of the TGF-beta/Smad signaling pathway - cell viability counter screen (AID 1346824); further: nearly all actives have a fitted effect of over 50% in size; further: potency means the concentration at half of the fitted maximal effect
Procedure, shortened: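 SBE-bla HEK 293T cells were plated overnight at 37 C, then given compounds in DMSO plus TGF-beta1 (added as 0.25 ng/mL solution) for 5 hr. After the bla read, CellTiter-Glo was added to the same wells and luminescence read after 30 min at room temperature.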

[3] = qHTS assay to identify small molecule agonists of the TGF-beta/Smad signaling pathway - cell viability counter screen (AID 1346829); further: nearly all actives have a fitted effect of over 45% in size; further: potency means the concentration at half of the fitted maximal effect
Procedure, shortened: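 After overnight seating at 37 C and 5% CO2, reporter cells got compounds for 5 hr and FRET substrate for 2 hr; cell viability then came from CellTiter-Glo luminescence.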

[4] = target: Thyrotropin-releasing hormone receptor (Homo sapiens) (UniProt P34981); assay: qHTS assay to identify small molecule antagonists of the thyrotropin-releasing hormone receptor (TRHR) signaling pathway (AID 1346877; active means well fitted inhibition curve with a large enough effect in the repeat runs, not every such curve was filed as active; further: series mostly up to about 51 µM)
Procedure, shortened: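 Human TRHR in HEK293 cells; inhibition of the intracellular calcium rise triggered by 1 nM TRH was followed by fluorescence over 3 min. Compounds were run at 15 concentrations, three replicates each.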

[5] = Caspase-3/7 induction in CHO-K1 cells by small molecules, qHTS assay (AID 1346980); further: nearly all actives have a fitted effect of over 15% in size; further: potency means the concentration at half of the fitted maximal effect
Procedure, shortened: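 Wild-type cells were seeded at 1,500 per well and settled 5 hr at 37 C, 5% CO2, then exposed to DMSO-dissolved compounds for 17 hr. Caspase-Glo 3/7 reagent was added, and luminescence was read after 30min at room temperature.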

[6] = target: Nuclear receptor subfamily 1 group I member 2 (Homo sapiens) (UniProt O75469); assay: Human pregnane X receptor (PXR) small molecule agonists, qHTS assay (AID 1346982); further: nearly all actives have a fitted effect of over 35% in size; further: potency means the concentration at half of the fitted maximal effect
Procedure, shortened: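 After plating in 5% charcoal-stripped FBS and a 5 hr rest, PXR-Luc HepG2 cells received compounds in DMSO. Following 24 hr at 37 C, ONE-Glo was added and light output read.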

[7] = target: Cytochrome P450 2D6 (Homo sapiens) (UniProt P10635); assay: Cytochrome P450 Family 2 Subfamily D Member 6 (CYP2D6) small molecule antagonists: luciferase reporter qHTS assay (AID 1671196); further: nearly all actives have a fitted effect of over 50% in size; further: potency means the concentration at half of the fitted maximal effect
Procedure, shortened: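 Quantitative HTS of Tox21 chemicals against CYP2D6 using a luminescent proluciferin substrate. After NADPH addition, 1 h room-temperature reaction; luminescence recorded 20 min post detection reagent.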

[8] = target: Cytochrome P450 2C19 (Homo sapiens) (UniProt P33261); assay: Cytochrome P450 Family 2 Subfamily C Member 19 (CYP2C19) small molecule antagonists: luciferase reporter qHTS assay (AID 1671197); further: nearly all actives have a fitted effect of over 65% in size; further: potency means the concentration at half of the fitted maximal effect
Procedure, shortened: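 Inhibition of CYP2C19 was scored from loss of luminescence in a P450-Glo proluciferin substrate assay, NADPH-started and run 1 h at 37C, with ketoconazole as positive control.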

[9] = qHTS assay to identify small molecule agonists of the TGF-beta/Smad signaling pathway (AID 1346859; active means well fitted activation curve with a large enough effect in the signal ratio in the repeat runs, not every such curve was filed as active; the % refers to the signal ratio; further: series mostly up to about 77 µM)
Procedure, shortened: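 Fluorescence (ex 405 nm; em 460 and 530 nm) was read 2 h after LiveBLAzer FRET substrate at RT. The preceding compound treatment of overnight-plated SBE-bla HEK293T cells lasted 5 h at 37 C.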

[10] = Human pregnane X receptor (PXR) small molecule agonists, qHTS cell viability counter screen (AID 1346977); further: nearly all actives have a fitted effect of over 50% in size; further: potency means the concentration at half of the fitted maximal effect
Procedure, shortened: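 Same-well viability read: CellTiter-Fluor added after 23 hr compound exposure, fluorescence measured 1 hr later. Cells were PXR-Luc HepG2 seeded at 2,000/well in 5% charcoal-stripped FBS medium, rested 5 hr before dosing at 37 C.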

[11] = Caspase-3/7 induction in HepG2 cells by small molecules, qHTS assay (AID 1346978); further: nearly all actives have a fitted effect of over 15% in size; further: potency means the concentration at half of the fitted maximal effect
Procedure, shortened: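 Wild-type HepG2 cells (2,000/well) were settled 5 h at 37 C, 5% CO2, then exposed to compounds in DMSO for 17 h. Caspase-3/7 activity was read by luminescence 30 min after adding Caspase-Glo 3/7 reagent at room temperature.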

[12] = Caspase-3/7 induction in CHO-K1 cells by small molecules, qHTS cell viability counter screen (AID 1346979); further: potency means the concentration at half of the fitted maximal effect; nearly all actives have a fitted effect of over 35% in size
Procedure, shortened: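 Cytotoxicity counter screen: CellTiter-Fluor added to compound-treated wild-type CHO-K1 cells at 16 h (37C, 5% CO2), fluorescence measured 1 h later; same wells as caspase-3/7 measurement.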

[13] = Caspase-3/7 induction in HepG2 cells by small molecules, qHTS cell viability counter screen (AID 1346981); further: nearly all actives have a fitted effect of over 30% in size; further: potency means the concentration at half of the fitted maximal effect
Procedure, shortened: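 The parent HepG2 line is plated at 2,000 cells per well and rested 5 hr before compound pinning from DMSO stocks. Following a 16-hr treatment at 37 C, a fluorogenic live-cell substrate (CellTiter-Fluor) reports viability after 1 hr.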

[14] = target: Thyrotropin-releasing hormone receptor (Homo sapiens) (UniProt P34981); assay: qHTS assay to identify small molecule agonists of the thyrotropin-releasing hormone receptor (TRHR) signaling pathway (AID 1346891; calls by dose curve; further: series mostly up to about 58 µM)
Procedure, shortened: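 Agonist-mode intracellular calcium readout: kinetic fluorescence over 3 min at 1 s intervals after compound addition to TRHR-HEK293 cells (18 h seeded, 2 h dye-loaded at 37 C). Fifteen concentrations, triplicates.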

Measured: Potency

Sequence of Cytochrome P450 2D6 (Homo sapiens) (P10635 whole entry, looked up): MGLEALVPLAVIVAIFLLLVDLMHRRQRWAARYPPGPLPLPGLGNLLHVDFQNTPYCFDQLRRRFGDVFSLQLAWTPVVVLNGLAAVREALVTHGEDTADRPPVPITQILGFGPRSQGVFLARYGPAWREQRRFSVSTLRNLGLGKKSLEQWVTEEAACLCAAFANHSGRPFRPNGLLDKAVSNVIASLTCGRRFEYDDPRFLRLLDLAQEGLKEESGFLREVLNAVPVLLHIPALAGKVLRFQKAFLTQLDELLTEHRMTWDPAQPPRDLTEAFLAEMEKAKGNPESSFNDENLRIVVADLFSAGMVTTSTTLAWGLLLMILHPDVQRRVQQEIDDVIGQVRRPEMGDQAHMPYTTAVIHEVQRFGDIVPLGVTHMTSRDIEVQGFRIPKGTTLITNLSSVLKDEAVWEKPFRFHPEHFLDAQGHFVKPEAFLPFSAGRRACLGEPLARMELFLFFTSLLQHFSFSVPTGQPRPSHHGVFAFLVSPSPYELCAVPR
Sequence of Cytochrome P450 2C19 (Homo sapiens) (P33261 whole entry, looked up): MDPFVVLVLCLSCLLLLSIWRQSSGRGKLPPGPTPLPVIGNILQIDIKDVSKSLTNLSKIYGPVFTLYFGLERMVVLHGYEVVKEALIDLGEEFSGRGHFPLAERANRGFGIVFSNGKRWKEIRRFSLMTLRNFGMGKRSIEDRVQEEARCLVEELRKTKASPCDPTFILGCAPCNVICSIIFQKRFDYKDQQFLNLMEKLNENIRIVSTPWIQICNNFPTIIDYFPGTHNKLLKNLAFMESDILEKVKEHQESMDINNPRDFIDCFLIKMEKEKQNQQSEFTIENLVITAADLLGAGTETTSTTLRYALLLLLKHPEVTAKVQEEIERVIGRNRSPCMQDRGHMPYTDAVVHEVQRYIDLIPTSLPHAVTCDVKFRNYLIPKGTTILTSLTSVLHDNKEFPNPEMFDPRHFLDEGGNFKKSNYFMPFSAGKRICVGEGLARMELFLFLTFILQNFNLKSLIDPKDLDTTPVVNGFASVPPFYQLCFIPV
Sequence of Thyrotropin-releasing hormone receptor (Homo sapiens) (P34981 whole entry, looked up): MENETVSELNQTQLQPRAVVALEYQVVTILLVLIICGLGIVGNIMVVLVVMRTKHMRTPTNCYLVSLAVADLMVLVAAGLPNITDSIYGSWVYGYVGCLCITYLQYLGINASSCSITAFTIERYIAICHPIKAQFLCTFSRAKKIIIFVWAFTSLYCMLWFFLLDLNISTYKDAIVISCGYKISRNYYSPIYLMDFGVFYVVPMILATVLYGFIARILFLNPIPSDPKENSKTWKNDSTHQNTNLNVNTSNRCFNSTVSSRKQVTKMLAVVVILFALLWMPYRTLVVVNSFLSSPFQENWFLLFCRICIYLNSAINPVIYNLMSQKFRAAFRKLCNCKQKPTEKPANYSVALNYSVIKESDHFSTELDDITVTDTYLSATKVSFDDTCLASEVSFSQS
Sequence of Nuclear receptor subfamily 1 group I member 2 (Homo sapiens) (O75469 whole entry, looked up): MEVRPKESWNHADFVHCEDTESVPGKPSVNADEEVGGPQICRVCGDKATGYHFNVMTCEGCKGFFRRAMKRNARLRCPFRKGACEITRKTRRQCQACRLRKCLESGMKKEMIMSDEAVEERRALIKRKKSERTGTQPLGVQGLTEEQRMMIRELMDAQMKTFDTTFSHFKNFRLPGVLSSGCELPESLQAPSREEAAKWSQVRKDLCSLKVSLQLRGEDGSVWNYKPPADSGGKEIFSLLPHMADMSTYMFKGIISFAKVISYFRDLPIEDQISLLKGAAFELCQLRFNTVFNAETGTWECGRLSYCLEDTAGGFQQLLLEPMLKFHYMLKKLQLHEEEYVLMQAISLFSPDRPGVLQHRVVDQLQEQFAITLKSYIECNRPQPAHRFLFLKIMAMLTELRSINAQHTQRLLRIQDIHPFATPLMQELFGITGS

Nc1ccc2c3c(cccc13)-c1ccccc1-2
active: [6] 27.6 µM | [8] 18 µM
inactive: [1] | [2] | [3] | [4] | [5] | [7]

CCc1cc(Cc2cc(CC)cc(C(C)(C)C)c2O)c(O)c(C(C)(C)C)c1
active: [1] 30.6 µM | [2] 49 µM | [3] 54.9 µM | [10] 30.6 µM | [11] 68.6 µM | [12] 38.6 µM | [5] 54.5 µM | [13] 54.5 µM | [6] 0.686 µM
inactive: [9] | [7]

C[C@]12CCC(=O)C=C1CC[C@@H]1[C@@H]2[C@@H](O)C[C@@]2(C)[C@H]1CC[C@]2(O)C(=O)COC(=O)CCC(=O)O
not listed: [1] | [12]
inactive: all other assays above

Cc1[nH]nc2c1N=C(c1ccccc1Cl)c1cc([N+](=O)[O-])ccc1N2
active: [3] 4.36 µM | [10] 13.7 µM | [11] 17.2 µM | [12] 21.7 µM | [5] 19.3 µM | [13] 19.3 µM | [6] 6.11 µM | [8] 17.8 µM

[Cl][Au]([Cl])[Cl]
active: [3] 54.9 µM | [10] 13.7 µM | [12] 24.3 µM | [13] 68.6 µM
inactive: [2] | [4] | [14] | [11] | [5]

CCCCc1oc2ccc(NS(C)(=O)=O)cc2c1C(=O)c1ccc(OCCCN(CCCC)CCCC)cc1
inactive: [4] | [14] | [5]
active: [1] 13.3 µM | [2] 23.9 µM | [10] 18.8 µM | [11] 18.8 µM | [13] 26.6 µM | [7] 11 µM | [8] 9.77 µM

CC(C)(C)C1CCC(CC2=C(O)c3ccccc3C(=O)C2=O)CC1 (configuration not stated)
active: [12] 9.44 µM | [13] 11.9 µM
not listed: [4] | [6] | [10] | [14]
inactive: all other assays above

OCCN(CCO)c1nc(N2CCCCC2)c2nc(N(CCO)CCO)nc(N3CCCCC3)c2n1
active: [7] 9.77 µM
inactive: [2] | [3] | [4] | [11] | [5]

Cc1cc(O)c(C(C)(C)C)cc1C(C)(C)C
active: [1] 48.6 µM | [3] 49 µM | [11] 61.1 µM | [12] 61.1 µM | [8] 17.8 µM
inactive: [9]

CCCCC(CC)COP(=O)(O)OCC(CC)CCCC (configuration not stated)
active: [6] 61.3 µM and 54.5 µM | [7] 50.2 µM | [8] 31.8 µM and 31.7 µM
not listed: [1] | [10] | [12]
inactive: all other assays above

Oc1cccc(-c2c3nc(c(-c4cccc(O)c4)c4ccc([nH]4)c(-c4cccc(O)c4)c4nc(c(-c5cccc(O)c5)c5ccc2[nH]5)CC4)C=C3)c1
active: [10] 15 µM | [12] 13.3 µM | [13] 13.3 µM | [8] 38.9 µM
inactive: [2] | [3] | [9] | [11] | [5]

O=[N+]([O-])c1ccccc1Nc1ccccc1
active: [6] 48.3 µM | [8] 19.9 µM
not listed: [1] | [7] | [10] | [12]
inactive: all other assays above

Cc1cc(=O)oc2cc(N(C)C)ccc12
inactive: [2] | [3] | [4] | [14] | [11] | [5]
active: [6] 48.6 µM | [8] 79.6 µM

O=c1cc(-c2ccc(O)cc2)oc2cc(O)cc(O)c12
inactive: [2] | [3] | [9] | [4] | [11] | [5]
active: [13] 27.7 µM and 61.1 µM | [7] 64.1 µM | [8] 32.1 µM and 39.9 µM
